Data: PubChem BioAssay
For some of these results: Potency and affinity values are given separately. Active and inactive are the calls of the source. Unless noted, no rule for the calls is given here.

Legend:
[1] = antimalarial activity against Dd2 strain (AID 2302;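 active = growth inhibition above 50% at the single 2 µM test dose, taken to imply half-maximal potency below 2 µM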;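 also: 0% = DMSO untreated growth and 100% = chloroquine plus artemisinin killed control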); conditions: P. falciparum Dd2 in RBCs, LDH growth readout, 72 h; at 2 µM; active compounds read high
[2] = HepG2 cytotoxicity, primary screen, cytotoxicity control for P. falciparum antimalarial project, cell-based, ATP luminescence (AID 2303;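 active = inhibition above 50%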;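 also: 0% = DMSO wells and 100% = digitonin-killed cells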); conditions: HepG2 viability, 24-48 h, at 10 µM, active compounds read high
[3] = biological target: L-lactate dehydrogenase (Plasmodium falciparum (isolate CDC / Honduras)) (UniProt Q27743); assay: PfLDH activity inhibition – cell lysate, 3D7 strain, counter-screen for P. falciparum growth inhibition project (AID 2304);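 also: 0% = vehicle and 100% = reference inhibitor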; conditions: P. falciparum 3D7 crude extract, LDH APAD/NBT absorbance; at 2 µM; active compounds read high
[4] = inhibition of 3D7 malaria parasite growth – strain 3D7 (AID 2306);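 also: 0% = DMSO wells and 100% = chloroquine plus artemisinin control wells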; conditions: P. falciparum 3D7 erythrocytic growth, LDH absorbance, 72 h; at 2 µM; active compounds read high
[5] = biological target: Calcium-dependent protein kinase 1 (Plasmodium falciparum (isolate 3D7)) (UniProt P62344); assay: PfCDPK1 kinase inhibitors, biochemical, TCAMS library (AID 1159585; cut-off not given, nearly all actives have IC50 up to about 0.98 µM;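 also: inhibitors leave more ATP so luminescence rises with inhibition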); conditions: recombinant PfCDPK1, Kinase-Glo ATP depletion luminescence
[6] = biological target: Plasmodium falciparum protein kinase 6 (PK6, PF3D7_1337100) (UniProt Q8IDW1); assay: PfPK6 kinase inhibitors, biochemical, TCAMS library (AID 1159586); conditions: recombinant PfPK6, Kinase-Glo ATP depletion luminescence
[7] = biological target: Protein kinase 7 (PK7), Plasmodium falciparum 3D7 (PF3D7_0213400) (UniProt Q7YTF7); assay: inhibition of Plasmodium PK7 catalytic activity – biochemical, TCAMS antimalarial set, Kinase-Glo luminescence (AID 1159587); conditions: recombinant PfPK7, Kinase-Glo ATP depletion luminescence
[8] = biological target: Calcium-dependent protein kinase 4 (Plasmodium falciparum (isolate 3D7)) (UniProt Q8IBS5); assay: PfCDPK4 kinase inhibitors, biochemical, TCAMS library (AID 1159588; cut-off not given, nearly all actives have IC50 up to about 0.91 µM); conditions: recombinant PfCDPK4, Kinase-Glo ATP depletion luminescence
Sequence of Calcium-dependent protein kinase 4 (Plasmodium falciparum (isolate 3D7)) (Q8IBS5 whole entry, looked up): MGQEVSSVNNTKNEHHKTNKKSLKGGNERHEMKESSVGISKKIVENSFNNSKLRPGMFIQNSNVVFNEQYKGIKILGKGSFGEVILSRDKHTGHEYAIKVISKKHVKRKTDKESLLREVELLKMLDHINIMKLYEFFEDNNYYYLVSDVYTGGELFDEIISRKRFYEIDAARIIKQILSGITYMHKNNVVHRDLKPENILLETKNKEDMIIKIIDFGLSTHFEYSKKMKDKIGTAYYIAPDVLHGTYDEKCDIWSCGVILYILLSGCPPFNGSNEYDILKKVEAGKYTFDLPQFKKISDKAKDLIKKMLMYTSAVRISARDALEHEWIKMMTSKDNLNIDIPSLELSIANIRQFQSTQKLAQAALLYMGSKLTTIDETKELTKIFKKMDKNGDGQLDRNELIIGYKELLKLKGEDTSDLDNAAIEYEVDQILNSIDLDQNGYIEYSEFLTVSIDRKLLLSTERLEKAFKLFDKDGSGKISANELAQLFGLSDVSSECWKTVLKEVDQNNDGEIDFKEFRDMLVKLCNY

Sequence of Plasmodium falciparum protein kinase 6 (PK6, PF3D7_1337100) (Q8IDW1 1-305): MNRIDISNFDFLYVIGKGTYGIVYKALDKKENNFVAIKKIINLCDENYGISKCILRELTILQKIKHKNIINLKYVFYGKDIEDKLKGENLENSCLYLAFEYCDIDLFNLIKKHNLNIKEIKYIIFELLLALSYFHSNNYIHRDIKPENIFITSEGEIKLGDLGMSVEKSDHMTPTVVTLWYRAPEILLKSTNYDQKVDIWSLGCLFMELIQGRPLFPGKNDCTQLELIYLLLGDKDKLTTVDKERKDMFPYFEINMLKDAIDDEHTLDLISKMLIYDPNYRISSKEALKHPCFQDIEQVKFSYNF
Sequence of L-lactate dehydrogenase (Plasmodium falciparum (isolate CDC / Honduras)) (Q27743 whole entry, looked up): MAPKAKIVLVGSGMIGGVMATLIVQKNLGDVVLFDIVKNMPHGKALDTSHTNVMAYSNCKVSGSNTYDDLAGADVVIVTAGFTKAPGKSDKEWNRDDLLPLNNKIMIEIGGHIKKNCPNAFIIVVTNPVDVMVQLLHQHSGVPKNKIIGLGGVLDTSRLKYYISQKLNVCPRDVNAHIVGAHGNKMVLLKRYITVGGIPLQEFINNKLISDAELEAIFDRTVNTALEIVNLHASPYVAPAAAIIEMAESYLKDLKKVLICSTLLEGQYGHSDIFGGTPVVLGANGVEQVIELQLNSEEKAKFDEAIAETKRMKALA
Sequence of Protein kinase 7 (PK7), Plasmodium falciparum 3D7 (PF3D7_0213400) (Q7YTF7 1-343): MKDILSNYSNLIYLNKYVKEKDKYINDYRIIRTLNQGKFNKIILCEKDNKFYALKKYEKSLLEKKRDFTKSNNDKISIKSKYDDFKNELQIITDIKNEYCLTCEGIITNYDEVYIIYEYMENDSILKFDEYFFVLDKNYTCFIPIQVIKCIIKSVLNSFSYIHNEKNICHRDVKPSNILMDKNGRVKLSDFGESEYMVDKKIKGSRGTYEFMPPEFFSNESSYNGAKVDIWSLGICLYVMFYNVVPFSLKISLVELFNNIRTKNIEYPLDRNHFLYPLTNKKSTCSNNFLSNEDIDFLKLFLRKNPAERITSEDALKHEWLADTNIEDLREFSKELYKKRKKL
Sequence of Calcium-dependent protein kinase 1 (Plasmodium falciparum (isolate 3D7)) (P62344 whole entry, looked up): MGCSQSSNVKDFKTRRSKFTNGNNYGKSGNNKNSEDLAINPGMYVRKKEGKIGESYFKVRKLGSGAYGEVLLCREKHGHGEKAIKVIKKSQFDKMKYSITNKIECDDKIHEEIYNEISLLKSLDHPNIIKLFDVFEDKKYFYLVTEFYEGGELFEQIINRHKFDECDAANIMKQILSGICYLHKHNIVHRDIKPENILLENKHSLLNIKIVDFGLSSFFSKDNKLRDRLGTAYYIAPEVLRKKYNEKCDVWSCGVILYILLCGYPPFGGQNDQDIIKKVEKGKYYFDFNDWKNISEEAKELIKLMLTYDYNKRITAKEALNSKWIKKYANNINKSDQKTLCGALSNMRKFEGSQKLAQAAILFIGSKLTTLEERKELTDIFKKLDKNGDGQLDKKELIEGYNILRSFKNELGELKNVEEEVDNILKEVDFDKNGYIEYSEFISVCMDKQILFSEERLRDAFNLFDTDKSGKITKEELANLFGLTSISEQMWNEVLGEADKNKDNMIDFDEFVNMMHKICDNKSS

CN(C)Cc1cccc(CNC(=O)c2sccc2OCc2ccc(Cl)cc2)c1
active: growth inhibition [1] 88% | growth inhibition [4] 90%
inactive: inhibition [2] 7% | inhibition [3] -6% | outcome [5] | outcome [6] | outcome [7] | outcome [8]

Cc1cccc2[nH]c(-c3ccc(-c4ccc(NC(=O)c5cncn5C)cc4)s3)nc12
active: growth inhibition [4] 102%
inactive: growth inhibition [1] 30% | inhibition [2] 49% | inhibition [3] 4% | outcome [5] | outcome [6] | outcome [7] | outcome [8]

Cc1cc(N2CCN(CC3CCN(C)CC3)CC2)nc(Nc2ccc(Cl)cc2)n1
active: growth inhibition [1] 89% | growth inhibition [4] 99%
inactive: inhibition [2] 20% | inhibition [3] -6% | outcome [5] | outcome [6] | outcome [7] | outcome [8]

Cc1ccc(Nc2nccc(NCC(O)c3cccc(C(F)(F)F)c3)n2)cc1 (stereo not drawn)
inactive: inhibition [2] 19% | inhibition [3] -6% | outcome [5] | outcome [6] | outcome [7] | outcome [8]
active: growth inhibition [1] 74% | growth inhibition [4] 99%

CCN(CCCN1CCCCC1)c1cc(C)nc(Nc2ccc(Br)cc2F)n1
active: growth inhibition [4] 95%
inactive: growth inhibition [1] 24% | inhibition [2] 32% | inhibition [3] -6% | outcome [5] | outcome [6] | outcome [7] | outcome [8]

COc1ccc2nccc([C@@H](O)CN3CCC(NC(=O)C(c4cc5ccccc5o4)N4CCN(C(c5ccccc5)c5ccccc5)CC4)CC3)c2c1 (stereo partly drawn)
active: growth inhibition [1] 100% | growth inhibition [4] 100%
inactive: inhibition [2] 18% | inhibition [3] -4% | outcome [5] | outcome [6] | outcome [7] | outcome [8]

O=C(Nc1ccc(OC2CCN(Cc3ccc(F)cc3)CC2)c(Cl)c1)c1cccs1
active: growth inhibition [1] 96% | growth inhibition [4] 95%
inactive: inhibition [2] 7% | inhibition [3] -1% | outcome [5] | outcome [6] | outcome [7] | outcome [8]

Cc1cccc2[nH]c(-c3ccc(-c4cccc(NC(=O)Nc5ccc(Cl)c(Cl)c5)c4)s3)nc12
active: growth inhibition [4] 101%
inactive: growth inhibition [1] 36% | inhibition [2] 46% | inhibition [3] -1% | outcome [5] | outcome [6] | outcome [7] | outcome [8]

CN1CCC(N2CCN(Cc3cccc(-c4ccc(-c5nc6ccc(F)cc6[nH]5)cc4)c3)CC2)CC1
active: growth inhibition [1] 100% | inhibition [2] 92% | growth inhibition [4] 100%
inactive: inhibition [3] 3% | outcome [5] | outcome [6] | outcome [7] | outcome [8]

CCCCc1ccc(CCNCCCCCCNCCc2ccc(O)c(O)c2)cc1
active: growth inhibition [4] 100%
inactive: growth inhibition [1] -1% | inhibition [2] 45% | inhibition [3] 5% | outcome [5] | outcome [6] | outcome [7] | outcome [8]

O=C(Nc1cccc(-c2cccc(-c3nc4ccccc4[nH]3)c2)c1)c1ccoc1
inactive: growth inhibition [1] 36% | inhibition [2] 19% | inhibition [3] 5% | outcome [5] | outcome [6] | outcome [7] | outcome [8]
active: growth inhibition [4] 85%

N#Cc1ccc2c(c1)CCN(CCC1CCC(NC(=O)c3cc4cccc(Cl)c4[nH]3)CC1)CC2 (stereo not drawn)
active: growth inhibition [1] 78% | growth inhibition [4] 99%
inactive: inhibition [2] 34% | inhibition [3] 0% | outcome [5] | outcome [6] | outcome [7] | outcome [8]

CC(C)NCc1ccc(-c2ccc(CN3CCCC(c4ccccc4)C3)cc2)c(C(=O)NCC2CCCCC2)c1 (stereo not drawn)
inactive: inhibition [3] -3% | outcome [5] | outcome [6] | outcome [7] | outcome [8]
active: growth inhibition [1] 53% | inhibition [2] 79% | growth inhibition [4] 97%

COCCn1c(-c2cccc(Cl)c2)nn(-c2ccc([N+](=O)[O-])cc2Cl)c1=S
inactive: inhibition [2] 2% | inhibition [3] -2% | outcome [5] | outcome [6] | outcome [7] | outcome [8]
active: growth inhibition [1] 99% | growth inhibition [4] 100%

Cc1ccc2nc(C)cc(NN=Cc3ccccc3F)c2c1
active: growth inhibition [1] 100% | growth inhibition [4] 97%
inactive: inhibition [2] 36% | inhibition [3] -3% | outcome [5] | outcome [6] | outcome [7] | outcome [8]

Cc1noc(C)c1-c1ccc2c(Nc3ccc([N+](=O)[O-])cc3)c(C(N)=O)cnc2c1
inactive: inhibition [2] 4% | inhibition [3] 4% | outcome [5] | outcome [6] | outcome [7] | outcome [8]
active: growth inhibition [1] 98% | growth inhibition [4] 100%

COc1ccc2c(=O)c(-c3ccc(OC(F)(F)F)cc3)c(C)[nH]c2c1
inactive: inhibition [2] 0% | inhibition [3] -3% | outcome [5] | outcome [6] | outcome [7] | outcome [8]
active: growth inhibition [1] 96% | growth inhibition [4] 97%

C=CCOc1ccc(CNC2CCN(Cc3ccccc3)CC2)cc1Br
inactive: growth inhibition [1] 8% | inhibition [2] 9% | inhibition [3] -2% | outcome [5] | outcome [6] | outcome [7] | outcome [8]
active: growth inhibition [4] 92%

COc1ccc(NC(=O)[C@H](Cc2ccccc2)Nc2cc(C)nc(NCC3CCCCC3)n2)cc1
inactive: inhibition [2] 9% | inhibition [3] 1% | outcome [5] | outcome [6] | outcome [7] | outcome [8]
active: growth inhibition [1] 83% | growth inhibition [4] 100%

COc1ccc(Nc2nccc(N3CCC(NC(=O)Nc4cccc(OC)c4)C3)n2)cc1 (stereo not drawn)
active: growth inhibition [4] 99%
inactive: growth inhibition [1] 48% | inhibition [2] 23% | inhibition [3] -1% | outcome [5] | outcome [6] | outcome [7] | outcome [8]

O=C(Nc1ccc(C(F)(F)F)cc1)NC1CCN(c2ccnc3cc(Cl)ccc23)C1 (stereo not drawn)
inactive: inhibition [2] 20% | inhibition [3] -2% | outcome [5] | outcome [6] | outcome [7] | outcome [8]
active: growth inhibition [1] 99% | growth inhibition [4] 102%

Cc1ccc(NC(=O)N2CCC(n3c(-c4ccccc4)nc4cccnc43)CC2)cc1F
active: growth inhibition [1] 85% | growth inhibition [4] 96%
inactive: inhibition [2] 23% | inhibition [3] 2% | outcome [5] | outcome [6] | outcome [7] | outcome [8]

Cc1ccc2c(=O)cc(CCc3cccc(F)c3F)n(CC(=O)N(Cc3ccc(-c4ccc(C(F)(F)F)cc4)cc3)C3CCN(C)CC3)c2n1
active: growth inhibition [1] 76% | growth inhibition [4] 86%
inactive: inhibition [2] 49% | inhibition [3] 0% | outcome [5] | outcome [6] | outcome [7] | outcome [8]

c1ccc(CCNc2ncnc3c2[nH]c2ccccc23)cc1
active: growth inhibition [1] 94% | inhibition [2] 50% | growth inhibition [4] 95%
inactive: inhibition [3] -1% | outcome [5] | outcome [6] | outcome [7] | outcome [8]

O=C(/C=C/c1ccc(Cl)c(Cl)c1)NCCCCN1CCCN(C(=O)Nc2ccc(C(F)(F)F)cc2)CC1
inactive: growth inhibition [1] -1% | inhibition [2] 35% | inhibition [3] 5% | outcome [5] | outcome [6] | outcome [7] | outcome [8]
active: growth inhibition [4] 94%

COc1ccc2c(CCNc3nc(SC)ncc3C(=O)NCCc3ccc(F)cc3)c[nH]c2c1
inactive: growth inhibition [1] 49% | inhibition [2] 3% | inhibition [3] -1% | outcome [5] | outcome [6] | outcome [7] | outcome [8]
active: growth inhibition [4] 91%

CC(C)N1CCC(N(Cc2ccc(-c3ccc(C(F)(F)F)cc3)cc2)C(=O)Cn2c(CCc3cccc(F)c3F)cc(=O)c3cn(C)nc32)CC1
active: growth inhibition [1] 78% | inhibition [2] 100% | growth inhibition [4] 89%
inactive: inhibition [3] 6% | outcome [5] | outcome [6] | outcome [7] | outcome [8]

COc1cccc(CN2CCCC(CCC(=O)Nc3ccc(C(F)(F)F)cc3)C2)c1O (stereo not drawn)
inactive: inhibition [2] 15% | inhibition [3] -2% | outcome [5] | outcome [6] | outcome [7] | outcome [8]
active: growth inhibition [1] 97% | growth inhibition [4] 98%

O=C(/C=C/c1c[nH]c2ccccc12)NCCCCCN1CCC(c2c[nH]c3ccccc23)CC1
active: growth inhibition [4] 96%
inactive: growth inhibition [1] 0% | inhibition [2] 20% | inhibition [3] 5% | outcome [5] | outcome [6] | outcome [7] | outcome [8]

CN1CCN(CCCNCc2ccccc2-c2cccc(CNCc3ccc4c(c3)OCO4)c2)CC1
active: growth inhibition [4] 102%
inactive: growth inhibition [1] 7% | inhibition [2] 34% | inhibition [3] -1% | outcome [5] | outcome [6] | outcome [7] | outcome [8]

Oc1ccc(CCNCCCCCCNCCc2ccc(-c3ccccc3)cc2)cc1O
active: inhibition [2] 72% | growth inhibition [4] 101%
inactive: growth inhibition [1] 8% | inhibition [3] 1% | outcome [5] | outcome [6] | outcome [7] | outcome [8]

CC1(C)N=C(N)N=C(N)N1OCc1cccc2c1ccc1ccccc12
inactive: inhibition [3] 4% | outcome [5] | outcome [6] | outcome [7] | outcome [8]
active: growth inhibition [1] 97% | inhibition [2] 63% | growth inhibition [4] 95%

CCc1c[nH]c2c(N3CCCCS3(=O)=O)cc(C(=O)N[C@@H](Cc3ccccc3)[C@H](O)CNCc3cccc(OC)c3)cc12
inactive: inhibition [2] 0% | inhibition [3] -3% | outcome [5] | outcome [6] | outcome [7] | outcome [8]
active: growth inhibition [1] 91% | growth inhibition [4] 86%

COc1ccc2nccc(N3CCCN(CCNS(=O)(=O)c4ccc5c(c4)NC(=O)CS5)CC3)c2n1
inactive: growth inhibition [1] 15% | inhibition [2] -2% | inhibition [3] -9% | outcome [5] | outcome [6] | outcome [7] | outcome [8]
active: growth inhibition [4] 97%

CCN(CC)c1nc(Nc2cc(C)ccc2C)nc(Nc2ccccc2O)n1
active: growth inhibition [1] 99% | growth inhibition [4] 101%
inactive: inhibition [2] -9% | inhibition [3] 2% | outcome [5] | outcome [6] | outcome [7] | outcome [8]

COc1ccc(-c2ccc(NC(=O)c3ccc(C#N)cc3)cc2)cc1CN1CCN(C)CC1
active: growth inhibition [4] 93%
inactive: growth inhibition [1] 49% | inhibition [2] 21% | inhibition [3] 1% | outcome [5] | outcome [6] | outcome [7] | outcome [8]

COc1ccccc1N=C1SC(=Cc2cn(CC(=O)N3CCCc4ccccc43)c3ccccc23)C(=O)N1C1CCCCC1
inactive: inhibition [2] 10% | inhibition [3] 2% | outcome [5] | outcome [6] | outcome [7] | outcome [8]
active: growth inhibition [1] 99% | growth inhibition [4] 100%

COCn1ccc2c3c(N)nc(N)nc3ccc21
inactive: growth inhibition [1] 1% | inhibition [3] 6% | outcome [5] | outcome [6] | outcome [7] | outcome [8]
active: inhibition [2] 63% | growth inhibition [4] 88%

COc1ccc(CC2(c3ccc(F)cc3)N=C(N)N(CCCc3cccnc3)C2=O)cc1 (stereo not drawn)
inactive: inhibition [2] 12% | inhibition [3] 0% | outcome [5] | outcome [6] | outcome [7] | outcome [8]
active: growth inhibition [1] 97% | growth inhibition [4] 98%

Cn1cc(C2CCN(CCCCNC(=O)c3ccc(C(=O)Nc4ccc(C#N)cc4)cc3)CC2)c2ccccc21
inactive: inhibition [2] 16% | inhibition [3] -4% | outcome [5] | outcome [6] | outcome [7] | outcome [8]
active: growth inhibition [1] 58% | growth inhibition [4] 100%

CCNc1cc(C(=O)N[C@@H](Cc2ccccc2)[C@H](O)CNCc2cccc(-c3cncnc3)c2)cc(N2CCCC2=O)c1
inactive: inhibition [2] 5% | inhibition [3] 2% | outcome [5] | outcome [6] | outcome [7] | outcome [8]
active: growth inhibition [1] 96% | growth inhibition [4] 97%
